Results filed as inconclusive are left out. Activity calls are given as the source filed them. Calls come from the whole dose curve; as a rule, active = well fitted curve in the direction sought with a large enough effect; inconclusive = small, poorly fitted or top-dose-only effect, or another doubt; inactive = no such curve, though single readings can be large; an effect the other way counts as inactive or inconclusive.
% is set by controls: 0 for no effect and ±100 for the full control effect.

In one assay the target is Ubiquitin carboxyl-terminal hydrolase 1 (Homo sapiens) (UniProt O94782). Put plainly: Inhibitors of USP1/UAF1: Pilot qHTS (AID 504865).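 For activity change, negative = inhibition: rhodamine fluorescence freed from ubiquitin-rhodamine substrate followed over time; top concentration of the series differs between compounds.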 Note: nearly all actives have a fitted effect of over 35% in size. Note: potency is the fitted concentration of half-maximal effect. Conditions: purified USP1/UAF1, Ub-rhodamine cleavage fluorescence; series mostly up to 54.9 µM; activity change, negative = inhibition: at the top concentration. A digest of the protocol: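 Kinetic fluorescence assay: 1nM USP1/UAF1, 15 min compound preincubation, then 150nM Ub-Rho; 480/540 nm.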
Chain of Ubiquitin carboxyl-terminal hydrolase 1 (Homo sapiens) (O94782 whole entry, looked up): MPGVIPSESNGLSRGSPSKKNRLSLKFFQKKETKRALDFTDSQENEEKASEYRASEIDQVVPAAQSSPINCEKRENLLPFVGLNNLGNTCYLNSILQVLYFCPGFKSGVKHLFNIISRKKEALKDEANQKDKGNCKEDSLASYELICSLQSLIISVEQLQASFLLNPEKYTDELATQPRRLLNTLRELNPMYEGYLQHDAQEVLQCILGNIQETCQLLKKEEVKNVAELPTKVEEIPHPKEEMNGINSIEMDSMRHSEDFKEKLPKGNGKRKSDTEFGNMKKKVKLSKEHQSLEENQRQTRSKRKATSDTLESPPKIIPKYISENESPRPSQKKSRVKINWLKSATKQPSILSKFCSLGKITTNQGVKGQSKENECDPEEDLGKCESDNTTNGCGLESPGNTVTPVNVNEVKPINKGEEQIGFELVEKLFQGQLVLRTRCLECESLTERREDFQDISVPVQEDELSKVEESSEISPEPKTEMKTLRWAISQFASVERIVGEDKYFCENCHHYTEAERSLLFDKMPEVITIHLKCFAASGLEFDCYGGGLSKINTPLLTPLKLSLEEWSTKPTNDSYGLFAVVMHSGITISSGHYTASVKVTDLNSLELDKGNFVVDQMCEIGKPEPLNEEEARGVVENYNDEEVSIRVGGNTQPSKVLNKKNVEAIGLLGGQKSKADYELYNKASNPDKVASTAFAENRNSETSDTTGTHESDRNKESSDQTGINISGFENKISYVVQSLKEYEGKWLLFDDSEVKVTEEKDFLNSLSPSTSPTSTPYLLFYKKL
(qHTS replaces the single test concentration by a dilution series.)
On to `Cc1noc(C)c1-c1nccc(NCc2ccccc2)n1`, for which the Potency is 25.1 µM (active).

In the case of `c1ccc(CNc2cc(-c3ccoc3)ncn2)cc1`, the “activity change, negative = inhibition” value is -1.42% (inactive). For `CN(Cc1ccco1)c1cc(-c2cccnc2)ncn1`, the “activity change, negative = inhibition” value is -10.5% (inactive). As to `c1cncc(CNc2cc(-c3ccoc3)ncn2)c1`, the “activity change, negative = inhibition” value is -17.7% (inactive).

On to `CC(=O)NCCNc1nc(-c2c(C)noc2C)nc2ccccc12`, for which the “activity change, negative = inhibition” value was -11.8% (inactive). Still for that read-out and setting: the result for `CC(=O)NCCNc1ccnc(-c2ccccc2C)n1` reads -13.4% (inactive); that for `Cc1cnc(CNc2ccnc(-c3cccc(NS(C)(=O)=O)c3)n2)cn1`, -8.24% (inactive). With `CS(=O)(=O)Nc1cccc(-c2cc(NCc3ccccc3)ncn2)c1`, the “activity change, negative = inhibition” value was -16.8% (inactive). On to `CCNc1ncc2nc(-c3cccc(C#N)c3)c(=O)n(CCC#N)c2n1`, for which the “activity change, negative = inhibition” value is -5.93% (inactive). The same measure, in the same setting: the result for `c1ccc(CNc2nc(-c3ccoc3)nc3ccccc23)cc1` reads -18.9% (inactive). The same measure, in the same setting: the same measure for `COc1ccc(CNc2ccnc(-c3cccnc3)n2)c(OC)c1`: -8.12% (inactive). The same measure, in the same setting: the result for `COCCn1c(=O)c(-c2cccc(F)c2)nc2cncnc21` reads -18.6% (inactive). As to `CN(Cc1ccco1)c1ccnc(-c2cccnc2)n1`, the “activity change, negative = inhibition” value is -3.05% (inactive). Consider `O=c1c(-c2cccc(Cl)c2)nc2cncnc2n1Cc1ccccc1`, for which the “activity change, negative = inhibition” value was -4.96% (inactive). As to `CS(=O)(=O)Nc1cccc(-c2cncnc2Nc2ccccc2)c1`, the “activity change, negative = inhibition” value is -7.71% (inactive). Still for that read-out and setting: the result for `COc1cccc(Cn2c(=O)c(-c3cccc(C#N)c3)nc3cnc(OC)nc32)c1` reads -14.8% (inactive); that for `O=c1c(-c2cccs2)nc2cncnc2n1-c1ccccc1`, -12.9% (inactive); that for `Cn1cc(-c2nc3cncnc3n(C3CC3)c2=O)c2ccccc21`, -10.9% (inactive).

Consider `Clc1ccccc1-c1nccc(NCCN2CCOCC2)n1`, for which the “activity change, negative = inhibition” value is -12.5% (inactive). On the same count and under the same terms, the same measure for `COc1cccc(-c2cncnc2NCc2cnc(C)cn2)c1`: -5.03% (inactive); for `CN(C)C(=O)c1ccc(-c2nccc(-n3ccnc3)n2)cc1`: -1.09% (inactive); for `COc1cccc(-c2cncnc2NCc2cccs2)c1`: -13.5% (inactive). The same measure, in the same setting: the result for `COc1ccc2[nH]cc(CCNc3ncncc3-c3cccnc3)c2c1` reads -12.2% (inactive); that for `COc1ccccc1-c1cc(Nc2ccn[nH]2)ncn1`, -7.98% (inactive); that for `COc1ccccc1-c1cncnc1NCc1cccs1`, -9.25% (inactive). Still for that read-out and setting: the result for `N#Cc1ccccc1-c1ccc2ncnc(NCCN3CCOCC3)c2c1` reads -8% (inactive); that for `CN(Cc1ccco1)c1ncncc1-c1cccnc1`, -14.3% (inactive). `COc1ccc2[nH]cc(CCNc3ccnc(-c4ccc5c(c4)OCO5)n3)c2c1`: the “activity change, negative = inhibition” value was -20.6% (inactive). Same read-out and setting: the same measure for `Cc1ccccc1-c1cc(NCc2cccnc2)ncn1`: -10.3% (inactive); for `CCNc1ncc2nc(-c3cccs3)c(=O)n(-c3ccccc3)c2n1`: -9.24% (inactive). Consider `COCCNc1nc(-c2c(C)noc2C)nc2ccccc12`, for which the “activity change, negative = inhibition” value is -12.5% (inactive). For the molecule `COc1ccccc1-c1cncnc1NCc1ccccc1`, the “activity change, negative = inhibition” value was -15.2% (inactive). On the same count and under the same terms, the result for `COc1ccccc1-c1nc(NCCN2CCOCC2)c2ccccc2n1` reads -4.71% (inactive). On the same count and under the same terms, the same measure for `Cc1ccccc1-c1cc(N(C)Cc2ccco2)ncn1`: -12.1% (inactive); for `CN(C)C(=O)c1ccc(-c2ccc3ncnc(N4CCOCC4)c3c2)cc1`: -1.36% (inactive); for `CS(=O)(=O)Nc1cccc(-c2cncnc2-n2ccnc2)c1`: -7.85% (inactive).

Test system in another assay: not listed separately
Put plainly: Primary qHTS for small molecule stabilizers of the endoplasmic reticulum resident proteome: Secreted ER Calcium Modulated Protein (SERCaMP) assay (AID 1508630). Conditions: SH-SY5Y GLuc-SERCaMP (Gaussia luciferase released on ER calcium loss) secretion, thapsigargin, luminescence; series mostly up to 38.4 µM; activity change, negative = inhibition: at the top concentration. The procedure, abridged:
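The SH-SY5Y reporter protocol was run at 3 concentrations up to 38.3 uM (primary) or 11 concentrations (follow-up): 16 h compound, 100 nM thapsigargin for 4 h, then extracellular luciferase luminescence.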
For the molecule `Cc1noc(C)c1-c1nccc(NCc2ccccc2)n1`, the “activity change, negative = inhibition” value was 33.9% (inactive). Same read-out and setting: the result for `c1ccc(CNc2cc(-c3ccoc3)ncn2)cc1` reads 2.08% (inactive); that for `CN(Cc1ccco1)c1cc(-c2cccnc2)ncn1`, 22.1% (inactive); that for `c1cncc(CNc2cc(-c3ccoc3)ncn2)c1`, 35% (inactive). `CC(=O)NCCNc1nc(-c2c(C)noc2C)nc2ccccc12`: the “activity change, negative = inhibition” value was 15.9% (inactive).

With `CC(=O)NCCNc1ccnc(-c2ccccc2C)n1`, the “activity change, negative = inhibition” value is 15.5% (inactive).

Take `Cc1cnc(CNc2ccnc(-c3cccc(NS(C)(=O)=O)c3)n2)cn1`: the “activity change, negative = inhibition” value was 44.3% (inactive). For `CS(=O)(=O)Nc1cccc(-c2cc(NCc3ccccc3)ncn2)c1`, the “activity change, negative = inhibition” value was -22.4% (inactive). With `CCNc1ncc2nc(-c3cccc(C#N)c3)c(=O)n(CCC#N)c2n1`, the “activity change, negative = inhibition” value was -11.2% (inactive).

For `c1ccc(CNc2nc(-c3ccoc3)nc3ccccc23)cc1`, the “activity change, negative = inhibition” value was -12.3% (inactive). Still for that read-out and setting: the result for `COc1ccc(CNc2ccnc(-c3cccnc3)n2)c(OC)c1` reads -12.5% (inactive); that for `COCCn1c(=O)c(-c2cccc(F)c2)nc2cncnc21`, 12.9% (inactive); that for `CN(Cc1ccco1)c1ccnc(-c2cccnc2)n1`, 17% (inactive). The same measure, in the same setting: the same measure for `O=c1c(-c2cccc(Cl)c2)nc2cncnc2n1Cc1ccccc1`: -11.7% (inactive). Same read-out and setting: the same measure for `CS(=O)(=O)Nc1cccc(-c2cncnc2Nc2ccccc2)c1`: -15.7% (inactive); for `COc1ccc(CNc2ncncc2-c2ccc(N(C)C)cc2)c(OC)c1`: -3.81% (inactive); for `COc1cccc(Cn2c(=O)c(-c3cccc(C#N)c3)nc3cnc(OC)nc32)c1`: 14.5% (inactive). Take `O=c1c(-c2cccs2)nc2cncnc2n1-c1ccccc1`: the “activity change, negative = inhibition” value was 41.6% (inactive). Still for that read-out and setting: the result for `Cn1cc(-c2nc3cncnc3n(C3CC3)c2=O)c2ccccc21` reads -10.4% (inactive). Still for that read-out and setting: the same measure for `Clc1ccccc1-c1nccc(NCCN2CCOCC2)n1`: -18.3% (inactive); for `COc1cccc(-c2cncnc2NCc2cnc(C)cn2)c1`: 52.8% (inactive); for `c1ccc(Nc2ncncc2-c2ccoc2)cc1`: -9.06% (inactive). Take `CN(C)C(=O)c1ccc(-c2nccc(-n3ccnc3)n2)cc1`: the “activity change, negative = inhibition” value is 18.3% (inactive). Consider `COc1cccc(-c2cncnc2NCc2cccs2)c1`, for which the “activity change, negative = inhibition” value is 0.305% (inactive). The same measure, in the same setting: the result for `COc1ccc2[nH]cc(CCNc3ncncc3-c3cccnc3)c2c1` reads -1.56% (inactive); that for `COc1ccccc1-c1cc(Nc2ccn[nH]2)ncn1`, 88.6% (inactive); that for `COc1ccccc1-c1cncnc1NCc1cccs1`, 10% (inactive). As to `N#Cc1ccccc1-c1ccc2ncnc(NCCN3CCOCC3)c2c1`, the “activity change, negative = inhibition” value was -25.7% (inactive). On the same count and under the same terms, the same measure for `CN(Cc1ccco1)c1ncncc1-c1cccnc1`: 21.4% (inactive); for `COc1ccc2[nH]cc(CCNc3ccnc(-c4ccc5c(c4)OCO5)n3)c2c1`: -2.34% (inactive); for `Cc1ccccc1-c1cc(NCc2cccnc2)ncn1`: 50.2% (inactive). Still for that read-out and setting: the result for `CCNc1ncc2nc(-c3cccs3)c(=O)n(-c3ccccc3)c2n1` reads 17.9% (inactive).

Consider `COCCNc1nc(-c2c(C)noc2C)nc2ccccc12`, for which the “activity change, negative = inhibition” value is 47% (inactive). Regarding `COc1ccccc1-c1nc(N(C)Cc2ccco2)c2ccccc2n1`, the “activity change, negative = inhibition” value was -29.3% (inactive). As to `COc1ccccc1-c1cncnc1NCc1ccccc1`, the “activity change, negative = inhibition” value was -28.5% (inactive). Same read-out and setting: the result for `COc1ccccc1-c1nc(NCCN2CCOCC2)c2ccccc2n1` reads -6.84% (inactive); that for `c1csc(CNc2nc(-c3ccoc3)nc3ccccc23)c1`, -21.6% (inactive).

Consider `Cc1ccccc1-c1cc(N(C)Cc2ccco2)ncn1`, for which the “activity change, negative = inhibition” value is 25.7% (inactive). Same read-out and setting: the result for `CN(C)C(=O)c1ccc(-c2ccc3ncnc(N4CCOCC4)c3c2)cc1` reads 36.9% (inactive); that for `CS(=O)(=O)Nc1cccc(-c2cncnc2-n2ccnc2)c1`, -13.9% (inactive).

Values taken from PubChem BioAssay (NCATS).
